# A collection of fitness landscapes (doi:10.1126/science.1257360)
# In all, about 140,000 sequences were measured (“enrichment ratio after two sorts for PhoP signalling”: median about 0, highest 2% from about 11 on). What follows is part of a selection rich in the highest values, with near analogues and random picks from the rest.
# B1: PhoQ; a variant is named by its letters at X, in order, P23837 (parent)
# chain: MKKLLRLFFPLSLRVRFLLATAAVVLVLSLAYGMVALIGYSVSFDKTTFRLLRGESNLFYTLAKWENNKLHVELPENIDKQSPTMTLIYDENGQLLWAQRDVPWLMKMIQPDWLKSNGFHEIEADVNDTSLLLSGDHSIQQQLQEVREDDDDAEMTHSVAVNVYPATSRMPKLTIVVVDTIPVELKSSYMVWSWFIYVLSANLLLVIPLLWVAAWWSLRPIEALAKEVRELEEHNRELLNPATTRELTSLVRNLNRLLKSERERYDKYRTTLTDLTHSLKTPLXXLQXXLRSLRSEKMSVSDAEPVMLEQISRISQQIGYYLHRASMRGGTLLSRELHPVAPLLDNLTSALNKVYQRKGVNISLDISPEISFVGEQNDFVEVMGNVLDNACKYCLEFVEISARQTDEHLYIVVEDDGPGIPLSKREVIFDRGQRVDTLRPGQGVGLAVAREITEQYEGKIVAGESMLGGARMEVIFGRQHSAPKDE
# Variants of: B1
# Test: enrichment ratio after two sorts for PhoP signalling (ratio (wild type AVST 3.29)); higher = more functional
# Conditions: with PhoP (E. coli)
row,Variant,enrichment ratio
1,DMRV,≤ 0.25
2,EDCW,≤ 0.25
3,MMNP,≤ 0.25
4,DYLI,≤ 0.25
5,GGIM,13.9
6,GVWM,≤ 0.25
7,NVIM,≤ 0.25
8,GVIM,19.3
9,NIIM,≤ 0.25
10,GTIM,2.86
11,FMTM,≤ 0.25
12,GIIM,1.99
13,GNIM,13.4
14,MAPM,≤ 0.25
15,MATM,22.6
16,YHIM,≤ 0.25
17,VKAK,≤ 0.25
18,HKPF,≤ 0.25
19,EDLF,≤ 0.25
20,GLPS,≤ 0.25
21,PYPA,≤ 0.25
22,KRQM,≤ 0.25
23,HDQM,≤ 0.25
24,YYGF,≤ 0.25
25,YSDV,≤ 0.25

row,Variant,enrichment ratio
1,VFWT,≤ 0.25
2,MASM,16.9
3,MVTM,3.98
4,MRSM,≤ 0.25
5,MVSM,12.3
6,GYSM,≤ 0.25
7,GVSM,0.841
8,MVHF,0.626
9,MESM,19
10,MQSM,8.88
11,FVSM,≤ 0.25
12,GQSM,20.5
13,FQSM,≤ 0.25
14,LDIM,≤ 0.25
15,MSCN,1.97
16,THNV,≤ 0.25
17,ILTF,0.323
18,GVMY,≤ 0.25
19,KDHR,≤ 0.25
20,NESM,≤ 0.25
21,QESM,5.67
22,NESF,≤ 0.25
23,GESM,17.3
24,GSSM,11.2
25,GEHF,≤ 0.25

row,Variant,enrichment ratio
1,QESF,≤ 0.25
2,GESF,0.55
3,GSQM,≤ 0.25
4,TESM,30
5,GSSF,0.449
6,TESF,11.5
7,TLHH,≤ 0.25
8,FQMV,0.463
9,MHQA,≤ 0.25
10,NHWK,≤ 0.25
11,ITGV,≤ 0.25
12,TASM,13.4
13,KASM,≤ 0.25
14,NASM,≤ 0.25
15,AEWF,≤ 0.25
16,WRRW,≤ 0.25
17,AKND,≤ 0.25
18,MKND,≤ 0.25
19,TKND,12.6
20,THND,29.6
21,SHND,≤ 0.25
22,NHND,≤ 0.25
23,DRLD,≤ 0.25
24,HSGG,≤ 0.25
25,FKNI,≤ 0.25

row,Variant,enrichment ratio
1,NEDI,≤ 0.25
2,NKAR,≤ 0.25
3,FVHD,≤ 0.25
4,WDYC,≤ 0.25
5,AKTE,≤ 0.25
6,AITE,≤ 0.25
7,AMNL,3.05
8,AMCI,14.1
9,NMCL,≤ 0.25
10,AMCS,5.27
11,AMTE,15.1
12,AMIE,≤ 0.25
13,AMCK,≤ 0.25
14,AMPE,≤ 0.25
15,AMCE,67.3
16,AMCL,15.7
17,PGVP,≤ 0.25
18,HSSS,≤ 0.25
19,DNCF,≤ 0.25
20,HRPL,≤ 0.25
21,NSCR,≤ 0.25
22,ILKS,≤ 0.25
23,APIM,≤ 0.25
24,QGSM,9.07
25,AMCA,19.4

row,Variant,enrichment ratio
1,AMPI,0.985
2,AMPA,≤ 0.25
3,MMHC,≤ 0.25
4,GDNT,≤ 0.25
5,GDIT,14
6,GDLT,≤ 0.25
7,NQIQ,≤ 0.25
8,GNIQ,9.19
9,GDHQ,≤ 0.25
10,GQIQ,14.9
11,GDHP,1.16
12,GDIQ,17.5
13,VNKQ,≤ 0.25
14,GRCH,≤ 0.25
15,YDLC,≤ 0.25
16,IFMM,≤ 0.25
17,AGLM,6.12
18,GGLM,2.85
19,HGLM,16.4
20,HFLM,≤ 0.25
21,NGLM,13.2
22,RGLM,≤ 0.25
23,SGLM,17.9
24,SGFA,≤ 0.25
25,HRLM,≤ 0.25

row,Variant,enrichment ratio
1,CFLM,≤ 0.25
2,TGLM,26.9
3,SGFM,5.94
4,RWIP,≤ 0.25
5,VHKL,≤ 0.25
6,MHLQ,≤ 0.25
7,DMYA,≤ 0.25
8,SEHG,≤ 0.25
9,VTGQ,≤ 0.25
10,YERP,≤ 0.25
11,RWVH,≤ 0.25
12,EIKR,≤ 0.25
13,WPFI,≤ 0.25
14,MTAY,4.94
15,IGLM,14
16,IGLA,≤ 0.25
17,IGFA,≤ 0.25
18,QFWE,≤ 0.25
19,ANCE,56
20,TGII,≤ 0.25
21,ANCA,44.6
22,ANPI,≤ 0.25
23,ANHE,≤ 0.25
24,AKSE,≤ 0.25
25,ANHV,≤ 0.25

row,Variant,enrichment ratio
1,ADSE,≤ 0.25
2,ANSE,11.5
3,ANIE,≤ 0.25
4,AGID,≤ 0.25
5,AGII,33.2
6,LPYL,≤ 0.25
7,MLTL,8.8
8,YPKQ,≤ 0.25
9,RNCE,≤ 0.25
10,IICI,≤ 0.25
11,MPFW,≤ 0.25
12,LFPW,≤ 0.25
13,RNAC,≤ 0.25
14,NMMW,≤ 0.25
15,QIFK,≤ 0.25
16,QINA,≤ 0.25
17,QQLA,≤ 0.25
18,PAGS,≤ 0.25
19,AIMV,5.05
20,ANCI,19.9
21,AHLC,≤ 0.25
22,ANHF,≤ 0.25
23,GNLH,1.09
24,LNLC,≤ 0.25
25,ADLH,5.09

row,Variant,enrichment ratio
1,FDMV,≤ 0.25
2,ANLH,13
3,ADMV,35.3
4,ANFA,≤ 0.25
5,ANLC,22.4
6,MAIR,≤ 0.25
7,TWDF,≤ 0.25
8,QNMP,≤ 0.25
9,QKNG,≤ 0.25
10,VWKN,≤ 0.25
11,TWHE,≤ 0.25
12,ANAW,≤ 0.25
13,EGLC,≤ 0.25
14,LNSI,≤ 0.25
15,ANYR,≤ 0.25
16,ADNS,≤ 0.25
17,AGIV,14.4
18,AGWV,≤ 0.25
19,ANSI,18
20,ADIV,12.5
21,ANNS,12.9
22,AIIV,3.98
23,ADYV,≤ 0.25
24,GNSI,4.37
25,AGIS,2.92
